In PubChem BioAssay (NCATS):
Values joined by “and” are separate entries in the source; they are usually repeats but may differ in a detail not shown here. Equal values may be shown once. Inconclusive results are not listed. Where a structure was tested more than once in an assay, its records may differ in their call. Active and inactive are the calls of the source. Unless noted, the call rests on the fitted dose curve.

Legend:
[1] = biological target: Glucocorticoid receptor (Homo sapiens) (UniProt P04150); assay: qHTS assay for small molecule agonists of glucocorticoid receptor signaling (AID 588532; active means well fitted curve in the direction sought with a large enough effect in the signal ratio, with a control signal flat; the % refers to the signal ratio;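 further: 100% = dexamethasone at 0.1 µM and 0% = DMSO only wells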); details: HeLa MMTV-bla, beta-lactamase ratio, agonist, 18 h; activation: stronger effect = higher value, percent of dexamethasone control, DMSO zero
Method in brief: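 Cells were plated and rested 3-5 h at 37 C, compounds were added in titration and incubated 18 h, then CCF4 substrate was loaded for 2 h at RT before reading blue/green fluorescence. EC50 came from Hill-equation fitting.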

[2] = qHTS assay for small molecule antagonists of peroxisome proliferator-activated receptor delta signaling (AID 588535; active means well fitted inhibition curve with a large enough effect in the signal ratio, with a control signal flat, not every such curve was filed as active; the % refers to the signal ratio;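 on max response: cells co-treated with a PPAR-delta agonist as stimulator during compound exposure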); details: HEK293T PPARd-UAS-bla, beta-lactamase FRET ratio, 18 h; 460 nm channel
Method in brief: (§1)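 Fluorescence from CCF4-loaded GeneBLAzer PPAR-delta-UAS-bla HEK293T cells (2 hrs RT loading) quantified reporter inhibition after an 18 hr, 37 C compound exposure across a titration.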

[3] = biological target: Peroxisome proliferator-activated receptor delta (Homo sapiens) (UniProt Q03181); assay: as above
Method in brief: as §1

[4] = biological target: Peroxisome proliferator-activated receptor gamma (Homo sapiens) (UniProt P37231); assay: qHTS assay for small molecule agonists of peroxisome proliferator-activated receptor gamma signaling (AID 588536; active means well fitted curve in the direction sought with a large enough effect in the signal ratio, with a control signal flat, not every such curve was filed as active; the % refers to the signal ratio;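 further: 0% = DMSO basal wells and 100% = rosiglitazone at 2 µM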)
Method in brief: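 Compound treatment: 16 h, 37 C, HEK293 GeneBLAzer cells. Detection: CCF4, 2 h RT. Values: Hill-fit EC50, efficacy as % of 2 uM rosiglitazone.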

[5] = biological target: Peroxisome proliferator-activated receptor gamma (Homo sapiens) (UniProt P37231); assay: qHTS assay for small molecule antagonists of peroxisome proliferator-activated receptor gamma signaling (AID 588537; active means well fitted inhibition curve with a large enough effect in the signal ratio, with a control signal flat, not every such curve was filed as active; the % refers to the signal ratio;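 further: reporter cells co-stimulated with 50 nM rosiglitazone agonist during compound treatment; % of control where 0% means no effect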)
Method in brief: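 Fluorescence at 460 and 530 nm (405 nm excitation) reported beta-lactamase cleavage of CCF4 after 2 h room-temperature loading. HEK293 reporter cells in 1% charcoal/dextran-treated FBS had received compound and rosiglitazone for 16 h.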

[6] = biological target: Vitamin D3 receptor (Homo sapiens) (UniProt P11473); assay: qHTS assay for small molecule agonists of vitamin D receptor signaling (AID 588543);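 further: 0% = DMSO basal and 100% = reference agonist control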
Method in brief: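 Reporter cells (HEK293T, VDR-UAS-bla) were seeded in medium with 2% charcoal-stripped serum and incubated 5 h, then compounds in concentration series were added for 16 h at 37 °C. Stimulation was scaled between DMSO basal and 50 nM 1α,25-dihydroxyvitamin D3.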

[7] = qHTS assay for small molecule agonists of retinoid X receptor alpha signaling (AID 588544); details: HEK293T RXRa-UAS-bla, beta-lactamase reporter, 18 h; 530 nm emission;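 on activation: 0% = DMSO basal wells and 100% = reference agonist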
[8] = biological target: Retinoic acid receptor RXR-alpha (Homo sapiens) (UniProt P19793); assay: as above
[9] = qHTS assay for small molecule antagonists of retinoid X receptor alpha signaling (AID 588546; active means well fitted inhibition curve with a large enough effect in the signal ratio, with a control signal flat, not every such curve was filed as active; the % refers to the signal ratio;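 further: cells stimulated with 9-cis-retinoic acid as agonist; on the % scale 0 is the no-effect control and ±100 the full control effect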); details: HEK293T RXRa-UAS-bla, beta-lactamase ratio, antagonist mode; measured here: W530 green channel, cytotoxicity proxy
Method in brief: (§2)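 Beta-lactamase reporter inhibition, read as CCF4 fluorescence ratio (ex 405, em 460/530 nm) after 2 h at RT. HEK293T UAS-bla cells, 2500/well, were stimulated with 9-cis-RA at 500 or 100 nM final alongside test compound for 18 h at 37 C.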

[10] = biological target: Retinoic acid receptor RXR-alpha (Homo sapiens) (UniProt P19793); assay: as above; details: HEK293T RXRa-UAS-bla, beta-lactamase ratio, antagonist mode
Method in brief: as §2

[11] = qHTS assay for small molecule agonists of the antioxidant response element (ARE) signaling pathway (AID 651741; active means well fitted activation curve with a large enough effect in the signal ratio; the % refers to the signal ratio; further: potency means the concentration at half of the fitted maximal effect; on activation: % of control where 0% means no effect)
Method in brief: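 Stably integrated ARE-beta-lactamase reporter HepG2 cells; 16 h compound incubation, 37 C; LiveBLAzer FRET substrate 2 h at room temperature; fluorescence intensity.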

[12] = qHTS assay for environmental chemicals that activate the Aryl hydrocarbon Receptor (AhR) signaling pathway (AID 651777; active means well fitted curve in the direction sought with a large enough effect; an effect the other way counts as inactive or inconclusive; further: % of control where 0% means no effect; nearly all actives have a fitted effect of over 15% in size); details: 1A2-DRE human hepatoma cells, luciferase, 24 h; activation: stronger effect = higher value
Method in brief: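 Human hepatoma 1A2-DRE cells, stably carrying a dioxin response element and CYP1A2 promoter driving luciferase, were exposed to compounds for 24 hr at 37 C and 5% CO2. Luciferase signal was then read after 30 min One-Glo at room temperature.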

[13] = biological target: Peroxisome proliferator-activated receptor alpha (Homo sapiens) (UniProt Q07869); assay: qHTS assay for small molecule agonists of the peroxisome proliferator-activated receptor alpha (PPARalpha) signaling pathway (AID 651778; active means well fitted curve in the direction sought with a large enough effect; an effect the other way counts as inactive or inconclusive; further: % of control where 0% means no effect); details: PathHunter PPARalpha complementation, chemiluminescence, 6 h; max response: stronger effect = higher value
Method in brief: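 Enzyme-fragment complementation assay in which ligand-bound PPARalpha translocates and forms an active enzyme that generates chemiluminescence. Cells were plated overnight, exposed to compound for 6 hr at 37 C, and then given detection reagent for 60 min at room temperature.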

[14] = qHTS assay for small molecule agonists of the antioxidant response element (ARE) signaling pathway measured by Nrf2-dependant transcriptional activity (AID 720636; active means well fitted curve in the direction sought with a large enough effect in the repeat runs; an effect the other way counts as inactive or inconclusive; further: potency means the concentration at half of the fitted maximal effect; on activation: % of control where 0% means no effect)
Method in brief: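 ARE-luc HepG2 cells carrying an Nrf2-responsive luciferase reporter were plated in medium with 1% dialyzed FBS, left 6 hr at 37 C to attach, then exposed to compound for 16 hr. Luciferase luminescence was read after ONE-Glo addition.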

[15] = qHTS assay for small molecule agonists of the antioxidant response element (ARE) signaling pathway measured by Nrf2-dependant transcriptional activity - cell viability counter screen (AID 720653; active means well fitted curve in the direction sought with a large enough effect in the repeat runs; an effect the other way counts as inactive or inconclusive; further: on the % scale 0 is the no-effect control and ±100 the full control effect); details: ARE-bla HepG2 viability, CellTiter-Glo ATP luminescence, 16 h; max response: stronger effect = lower value
Method in brief: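 ARE-bla HepG2 cells treated with compounds for 16 h at 37C; this counter screen measures viability as intracellular ATP by CellTiter-Glo luminescence after 30 min at room temperature.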

[16] = qHTS assay for cell viability of HEK293 cells (AID 743288; active means well fitted curve in the direction sought with a large enough effect; an effect the other way counts as inactive or inconclusive; further: on the % scale 0 is the no-effect control and ±100 the full control effect; nearly all actives have a fitted effect of over 50% in size); details: ATP luminescence (CellTiter-Glo), 18 h; max response: stronger effect = lower value
Method in brief: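 Viable-cell counts were inferred from luciferase-based ATP content in HEK293 cells seeded at 2,000/well, pre-incubated ≥5 h, then dosed with DMSO-solubilised compounds for 18 h at 37 C.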

[17] = qHTS assay for cell viability of the p53RE-bla HCT-116 cell line (AID 743292; active means well fitted curve in the direction sought with a large enough effect; an effect the other way counts as inactive or inconclusive; further: on the % scale 0 is the no-effect control and ±100 the full control effect; nearly all actives have a fitted effect of over 55% in size)
Method in brief: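 CellSensor p53RE-bla HCT-116 cells, 4,000/well, preincubated 5 h at 37 C, then exposed to compounds in DMSO for 16 h at 37 C. Viability read as CellTiter-Glo luminescence (intracellular ATP) after 30 min at room temperature.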

[18] = biological target: Nuclear receptor subfamily 1 group I member 2 (Rattus norvegicus) (UniProt Q9R1A7); assay: qHTS assay for small molecule activators of the rat pregnane X receptor (rPXR) signaling pathway (AID 651751; call rule not given here; further: 0% is about no effect); details: rPXR reporter cells, luciferase (One-Glo), 24 h
[19] = qHTS assay for small molecule activators of the human pregnane X receptor (PXR) signaling pathway (AID 720659; call rule not given here; further: 0% is about no effect)
[20] = biological target: Peroxisome proliferator-activated receptor delta (Homo sapiens) (UniProt Q03181); assay: qHTS assay for small molecule agonists of peroxisome proliferator-activated receptor delta signaling (AID 588534);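 further: 0% = DMSO basal wells and 100% = positive control agonist at 10 µM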
Method in brief: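 Agonist-mode qHTS; reporter cells, 5 hrs 37 C pre-incubation; compound titration, 18 hrs 37 C; CCF4 dye, 2 hrs RT; fluorescence read. EC50/efficacy via Hill fit.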

[21] = biological target: Vitamin D3 receptor (Homo sapiens) (UniProt P11473); assay: qHTS assay for small molecule antagonists of vitamin D receptor signaling (AID 588541);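 further: receptor activated by calcitriol during compound treatment; series mostly up to about 77 µM; on the % scale 0 is the no-effect control and ±100 the full control effect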
Method in brief: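 VDR-UAS-bla HEK293T cells in 2% charcoal-stripped FBS were stimulated with 1-alpha,25-dihydroxyvitamin D3 (3 nM final) plus compound for 16 h at 37 C. The beta-lactamase CCF4 readout was normalized to 50 nM agonist and DMSO, and Hill fits gave IC50.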

[22] = biological target: Thyroid hormone receptor beta (Homo sapiens) (UniProt P10828); assay: qHTS assay for small molecule agonists of thyroid hormone receptor beta signaling (AID 588545)
Method in brief: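 HEK 293 TR-UAS-bla; agonist mode; 18 hrs, 37 C; CCF4, ex 405/em 460 and 530 nm; norm. T3 10 nM = 100%, DMSO = 0%; Hill fit → EC50, efficacy.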

[23] = qHTS assay for small molecule activators of the p53 signaling pathway (AID 651743; active means well fitted activation curve with a large enough effect in the signal ratio, not every such curve was filed as active; the % refers to the signal ratio; further: series mostly up to about 92 µM; % of control where 0% means no effect); details: HCT-116 p53RE-bla, beta-lactamase FRET ratio, 16 h; activation: stronger effect = higher value
Method in brief: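 Following 16 hours of compound exposure at 37 C, HCT-116 cells bearing the p53RE-bla reporter were loaded with LiveBLAzer B/G FRET substrate for 2 hours at room temperature and fluorescence intensity was recorded.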

[24] = qHTS assay for small molecule activators of the nuclear factor-kappa B (NF-kB) signaling pathway (AID 651749; active means well fitted activation curve with a large enough effect in the signal ratio; the % refers to the signal ratio; further: series mostly up to about 77 µM; % of control where 0% means no effect); details: NF-kB-bla ME-180 cells, beta-lactamase FRET ratio, 16 h; activation: stronger effect = higher value
Method in brief: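 In this qHTS format, compounds acting as activators increase NF-kB-driven beta-lactamase in ME-180 cells, measured as disrupted FRET after 16 hr exposure at 37C and 5% CO2.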

Chain of Retinoic acid receptor RXR-alpha (Homo sapiens) (P19793 whole entry, looked up): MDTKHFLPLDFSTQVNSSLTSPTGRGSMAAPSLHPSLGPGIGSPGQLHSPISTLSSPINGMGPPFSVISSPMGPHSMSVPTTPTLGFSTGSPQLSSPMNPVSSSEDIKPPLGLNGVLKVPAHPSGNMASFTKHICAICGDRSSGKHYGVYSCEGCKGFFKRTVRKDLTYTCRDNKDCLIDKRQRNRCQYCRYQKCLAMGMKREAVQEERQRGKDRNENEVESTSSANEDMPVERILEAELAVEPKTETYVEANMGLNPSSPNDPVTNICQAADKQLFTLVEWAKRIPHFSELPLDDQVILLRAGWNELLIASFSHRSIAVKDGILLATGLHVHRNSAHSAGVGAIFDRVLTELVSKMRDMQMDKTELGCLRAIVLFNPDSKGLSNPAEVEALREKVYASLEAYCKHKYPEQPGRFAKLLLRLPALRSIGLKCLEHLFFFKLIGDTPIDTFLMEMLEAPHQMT
Chain of Vitamin D3 receptor (Homo sapiens) (P11473 whole entry, looked up): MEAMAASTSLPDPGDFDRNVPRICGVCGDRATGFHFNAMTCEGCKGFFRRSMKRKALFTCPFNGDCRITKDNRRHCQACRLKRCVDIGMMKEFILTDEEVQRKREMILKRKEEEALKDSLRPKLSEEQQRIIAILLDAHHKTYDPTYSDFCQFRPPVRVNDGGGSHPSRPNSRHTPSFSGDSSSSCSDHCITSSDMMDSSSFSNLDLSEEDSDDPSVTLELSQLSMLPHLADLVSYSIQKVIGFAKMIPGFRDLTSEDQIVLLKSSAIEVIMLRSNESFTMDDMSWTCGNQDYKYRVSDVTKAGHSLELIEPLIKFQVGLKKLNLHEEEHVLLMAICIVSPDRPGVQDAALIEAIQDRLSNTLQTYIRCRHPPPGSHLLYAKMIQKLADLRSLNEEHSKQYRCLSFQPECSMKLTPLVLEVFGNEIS
Chain of Glucocorticoid receptor (Homo sapiens) (P04150 whole entry, looked up): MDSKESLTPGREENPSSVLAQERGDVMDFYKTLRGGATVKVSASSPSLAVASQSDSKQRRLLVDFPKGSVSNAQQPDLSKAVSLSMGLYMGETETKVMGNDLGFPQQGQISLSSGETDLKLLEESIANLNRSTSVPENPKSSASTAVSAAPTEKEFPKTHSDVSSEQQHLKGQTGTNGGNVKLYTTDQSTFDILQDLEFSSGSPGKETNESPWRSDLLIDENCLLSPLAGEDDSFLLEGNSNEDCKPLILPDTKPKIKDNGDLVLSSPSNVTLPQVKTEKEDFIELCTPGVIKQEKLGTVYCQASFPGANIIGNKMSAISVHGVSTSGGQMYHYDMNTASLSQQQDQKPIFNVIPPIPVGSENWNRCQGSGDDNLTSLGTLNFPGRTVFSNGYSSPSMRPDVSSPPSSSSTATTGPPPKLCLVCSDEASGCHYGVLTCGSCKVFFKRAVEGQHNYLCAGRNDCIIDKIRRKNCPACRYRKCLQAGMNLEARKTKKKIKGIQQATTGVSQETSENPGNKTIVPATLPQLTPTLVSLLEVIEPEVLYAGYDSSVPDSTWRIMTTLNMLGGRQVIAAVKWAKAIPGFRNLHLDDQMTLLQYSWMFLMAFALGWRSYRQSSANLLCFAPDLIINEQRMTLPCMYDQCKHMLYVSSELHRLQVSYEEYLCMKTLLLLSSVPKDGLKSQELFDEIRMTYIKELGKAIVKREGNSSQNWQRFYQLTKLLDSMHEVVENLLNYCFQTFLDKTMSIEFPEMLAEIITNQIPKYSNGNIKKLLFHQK
Chain of Peroxisome proliferator-activated receptor delta (Homo sapiens) (Q03181 whole entry, looked up): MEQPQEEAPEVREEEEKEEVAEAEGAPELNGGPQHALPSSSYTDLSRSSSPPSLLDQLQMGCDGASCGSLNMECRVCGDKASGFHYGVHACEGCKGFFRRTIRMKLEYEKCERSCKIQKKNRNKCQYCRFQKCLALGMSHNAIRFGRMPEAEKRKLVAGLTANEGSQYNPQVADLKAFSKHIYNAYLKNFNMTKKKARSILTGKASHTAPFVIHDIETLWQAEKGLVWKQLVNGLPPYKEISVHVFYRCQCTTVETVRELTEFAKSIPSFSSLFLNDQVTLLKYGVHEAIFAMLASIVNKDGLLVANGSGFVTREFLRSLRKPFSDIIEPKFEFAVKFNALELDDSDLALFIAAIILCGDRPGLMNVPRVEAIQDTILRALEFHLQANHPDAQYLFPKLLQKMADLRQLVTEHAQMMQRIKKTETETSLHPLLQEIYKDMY
Chain of Nuclear receptor subfamily 1 group I member 2 (Rattus norvegicus) (Q9R1A7 whole entry, looked up): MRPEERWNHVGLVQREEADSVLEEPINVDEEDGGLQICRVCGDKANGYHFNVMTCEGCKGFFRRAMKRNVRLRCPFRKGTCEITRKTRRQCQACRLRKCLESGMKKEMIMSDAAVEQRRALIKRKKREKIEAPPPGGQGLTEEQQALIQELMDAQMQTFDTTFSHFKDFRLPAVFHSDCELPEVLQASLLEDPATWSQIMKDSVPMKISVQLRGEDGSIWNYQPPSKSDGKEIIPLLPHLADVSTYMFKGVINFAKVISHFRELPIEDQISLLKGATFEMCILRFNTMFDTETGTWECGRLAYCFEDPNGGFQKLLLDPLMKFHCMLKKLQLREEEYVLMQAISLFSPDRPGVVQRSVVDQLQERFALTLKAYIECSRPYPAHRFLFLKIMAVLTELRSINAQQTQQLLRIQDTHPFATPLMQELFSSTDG
Chain of Peroxisome proliferator-activated receptor gamma (Homo sapiens) (P37231 whole entry, looked up): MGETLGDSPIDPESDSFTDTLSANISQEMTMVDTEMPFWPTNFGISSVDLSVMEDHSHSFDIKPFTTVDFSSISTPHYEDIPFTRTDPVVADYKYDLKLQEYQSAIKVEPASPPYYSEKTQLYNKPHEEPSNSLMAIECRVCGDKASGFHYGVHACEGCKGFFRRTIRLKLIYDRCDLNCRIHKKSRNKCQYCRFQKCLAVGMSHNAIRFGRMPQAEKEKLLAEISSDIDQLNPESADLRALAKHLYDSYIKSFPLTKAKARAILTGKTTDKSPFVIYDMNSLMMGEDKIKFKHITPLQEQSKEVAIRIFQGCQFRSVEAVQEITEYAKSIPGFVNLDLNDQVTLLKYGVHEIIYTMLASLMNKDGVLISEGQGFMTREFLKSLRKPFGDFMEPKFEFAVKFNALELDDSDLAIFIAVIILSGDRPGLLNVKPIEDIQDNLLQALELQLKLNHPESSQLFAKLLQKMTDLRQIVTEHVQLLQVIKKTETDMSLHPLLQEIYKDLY
Chain of Peroxisome proliferator-activated receptor alpha (Homo sapiens) (Q07869 whole entry, looked up, the tested form may be a part): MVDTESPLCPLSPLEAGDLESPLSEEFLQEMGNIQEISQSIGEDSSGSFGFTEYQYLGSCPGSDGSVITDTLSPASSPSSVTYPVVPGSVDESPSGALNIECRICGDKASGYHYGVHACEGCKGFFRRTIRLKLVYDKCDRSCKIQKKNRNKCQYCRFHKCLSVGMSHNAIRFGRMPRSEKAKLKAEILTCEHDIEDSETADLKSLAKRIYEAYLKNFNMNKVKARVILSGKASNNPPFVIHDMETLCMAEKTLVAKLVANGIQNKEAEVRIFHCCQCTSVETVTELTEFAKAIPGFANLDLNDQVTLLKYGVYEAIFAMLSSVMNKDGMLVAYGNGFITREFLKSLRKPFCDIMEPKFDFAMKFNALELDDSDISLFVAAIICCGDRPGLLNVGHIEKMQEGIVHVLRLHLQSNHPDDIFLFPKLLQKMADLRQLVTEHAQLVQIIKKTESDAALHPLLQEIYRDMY
Chain of Thyroid hormone receptor beta (Homo sapiens) (P10828 whole entry, looked up): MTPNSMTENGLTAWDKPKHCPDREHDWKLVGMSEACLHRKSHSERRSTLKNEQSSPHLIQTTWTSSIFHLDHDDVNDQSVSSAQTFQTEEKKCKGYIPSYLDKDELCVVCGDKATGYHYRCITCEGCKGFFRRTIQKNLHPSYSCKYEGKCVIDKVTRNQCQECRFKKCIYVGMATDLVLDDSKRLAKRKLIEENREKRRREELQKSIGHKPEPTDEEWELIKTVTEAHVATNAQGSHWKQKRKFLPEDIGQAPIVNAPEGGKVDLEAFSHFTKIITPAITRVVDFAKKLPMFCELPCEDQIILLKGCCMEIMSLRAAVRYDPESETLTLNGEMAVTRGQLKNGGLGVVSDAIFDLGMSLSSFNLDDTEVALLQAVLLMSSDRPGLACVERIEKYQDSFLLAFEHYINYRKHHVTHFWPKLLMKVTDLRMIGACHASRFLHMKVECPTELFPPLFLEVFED

COC(=O)c1sccc1S(=O)(=O)NC(=O)Nc1nc(C)nc(OC)n1
-1.17%: max response [9]
-0.622%: max response [7]
-31.9%: max response [2]
inactive: activation [1] -2.71% | Potency [3] | Potency [4] | Potency [5] | outcome [6] | Potency [8] | max response [10] -14.7% | Potency [11] | activation [12] 0.948% | max response [13] -0.482% | Potency [14] | max response [15] 2.61% | max response [16] -12% | Potency [17] | max response [18] 3.77% | outcome [19]

Oc1ccc(C(c2ccc(O)cc2)(C(F)(F)F)C(F)(F)F)cc1
-38.3%: max response [2]
active: Potency [11] 48.6 µM
inactive: activation [1] -15.3% | outcome [20] | Potency [3] | Potency [21] | outcome [6] | Potency [22] | activation [23] 22.5% | activation [24] -2.42% | activation [12] 0.672% | max response [13] -3.57% | max response [15] -1.13% | Potency [17] | max response [18] 0.831%

S=C([S-])NCCNC(=S)[S-].[Zn+2]
inactive: activation [1] 4.35% | Potency [21] | Potency [8]
active: Potency [11] 21.7 µM and 27.3 µM
inactive and 68.6 µM (active): Potency [14]
2.58%: max response [7]
-2.08% and 15.4%: max response [9]
